Nrf2 activator – activators of Nrf2 (ARE) signaling; actives 0.31% (n = 410,000); AREc32 ARE-luciferase reporter (MCF7-derived line), luminescence, 24 h; Potency, µM (highest dose often 46.1 µM), most hits filed as activators; AID 624171; also: nearly all actives have a fitted effect of over 65% in size
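Luminescent ARE reporter assay in AREc32_Fluc cells: overnight plating at 37 deg C, 24 hr compound incubation, Steady-Glo added, 30 min RT before reading.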
A549 tox-1 – A549 cytotoxicity, counter-screen for Nrf2 inhibitors; A549 ARE-Fluc cells, CellTiter-Fluor viability, 18-24 h; Potency, µM (highest dose often 46 µM), usual class: inhibitors; actives 0.16% (n = 390,000)
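A549 ARE_Fluc cells in 5% FBS OPTI-MEM were exposed to compounds in concentration-response for 18-24 h at 37 deg C. Viability was read by CellTiter-Fluor fluorescence (Ex 405/Em 525) after 30 min, before the luciferase read.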
Pin1 inh – human Pin1 inhibition; Q13526; Pin1 FP peptide displacement, HiFluor488, 10 min; Potency, µM (doses to about 115 µM), actives largely listed as inhibitors; actives 0.009% (n = 390,000); active = well fitted inhibition curve with a large enough effect in the polarisation, with a control signal flat, not every such curve was filed as active; inconclusive = small, poorly fitted or top-dose-only effect, or effect the other way, or a change in a side signal; inactive = no such curve, though single readings can be large or run the other way; the % refers to the polarisation
Nrf2 block – blocks Nrf2 signaling. A549 ARE-Fluc reporter, luciferase luminescence, 18-24 h. Potency, µM (series often up to 46 µM), usual class: inhibitors. actives 2.1% (n = 360,000). AID 504444; also: nearly all actives have a fitted effect of over 60% in size
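Nrf2 activity is the BugLite luminescence, read 15 min after reagent at room temperature, following CellTiter-Fluor cytotoxicity readout (30 min, 37C). Compound titrations were applied for 18-24 h to 5000 A549 ARE_Fluc cells/well in 5% FBS OPTI-MEM.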
FLuc enzyme inh – blocks purified firefly luciferase in Nrf2 counterscreen; shares compounds with Nrf2 block; purified firefly luciferase, luminescence inhibition; actives 4% (n = 1,400); Potency, µM (doses to about 57.5 µM), hits mostly inhibitors; also: nearly all actives have a fitted effect of over 65% in size
Target sequence (P08659 whole entry, looked up): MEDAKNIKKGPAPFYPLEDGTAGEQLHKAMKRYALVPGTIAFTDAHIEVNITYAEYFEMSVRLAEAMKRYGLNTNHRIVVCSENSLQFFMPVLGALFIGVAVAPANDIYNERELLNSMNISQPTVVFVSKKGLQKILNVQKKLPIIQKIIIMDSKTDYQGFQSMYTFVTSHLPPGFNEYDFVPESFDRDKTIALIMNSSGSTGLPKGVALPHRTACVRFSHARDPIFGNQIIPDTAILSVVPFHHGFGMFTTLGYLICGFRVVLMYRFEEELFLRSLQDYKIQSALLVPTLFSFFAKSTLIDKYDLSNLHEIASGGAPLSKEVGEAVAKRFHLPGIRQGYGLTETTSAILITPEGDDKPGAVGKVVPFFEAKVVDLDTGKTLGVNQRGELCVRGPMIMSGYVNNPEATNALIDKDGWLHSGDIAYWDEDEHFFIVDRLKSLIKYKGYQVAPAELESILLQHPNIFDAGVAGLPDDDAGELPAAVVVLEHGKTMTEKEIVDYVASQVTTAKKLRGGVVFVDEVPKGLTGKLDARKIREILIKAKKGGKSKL
A549 tox-2 – A549 cytotoxicity, Nrf2 inhibitor counterscreen. AID 720523. shares compounds with Nrf2 block. actives 2% (n = 1,400). A549 ARE-Fluc cells, cytotoxicity counterscreen. Potency, µM (top dose mostly 46.1 µM), usual class: inhibitors;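 also: cells exposed to compounds for 18 to 24 hours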
ARE-Fluc inh – reduces Nrf2 ARE reporter signal in A549 cells; actives 74% (n = 1,400); shares compounds with Nrf2 block; Potency, µM (highest dose often 46.1 µM), most hits filed as inhibitors; AID 720524; A549 ARE-firefly luciferase reporter, luminescence; also: nearly all actives have a fitted effect of over 65% in size
Of the large screens only hits and unclear results are named; the others gave an inactive call (follow-up assays come after a bar, where shown). Only some compounds are listed: those with a hit (about 2.2% of all), similar ones and a draw of the others. Unless noted, calls follow the shape of the dose curve; as a rule, active = well fitted curve in the direction sought with a large enough effect; inconclusive = small, poorly fitted or top-dose-only effect, or another doubt; inactive = no such curve, though single readings can be large; an effect the other way counts as inactive or inconclusive.

CCc1ccccc1OCC(=O)Nc1nc(-c2cccnc2)cs1	A549 tox-1 inconclusive, Nrf2 block 7.3µM | FLuc enzyme inh inactive | A549 tox-2 inconclusive | ARE-Fluc inh inconclusive
Cc1cc(C(C)(C)C)cc(C)c1C[n+]1ccc2ccccc2c1	Nrf2 block 3.7µM | FLuc enzyme inh inactive | A549 tox-2 inactive | ARE-Fluc inh 2.3µM
C[C@H](C(=O)OCO/N=[N+](\[O-])N1CCCC1)c1cccc2ccccc12	none (no result: Nrf2 activator)
COc1ccc(CNC(=O)c2cccc(S(=O)(=O)N3CCCCC3)c2)cc1OC	Nrf2 block 5.2µM | FLuc enzyme inh inactive | A549 tox-2 inactive | ARE-Fluc inh 5.8µM
COc1cc(OC)c(OC)cc1CNC(=O)c1cccc(S(=O)(=O)N2CCc3ccccc3C2)c1	Nrf2 block 7.3µM | FLuc enzyme inh inactive | A549 tox-2 inactive | ARE-Fluc inh 5.8µM
CSc1cccc(NS(=O)(=O)c2ccc(C(C)=O)cc2)c1	Nrf2 block 4.6µM | FLuc enzyme inh inactive | A549 tox-2 inactive
O=C(Cn1cnc2ccccc21)Nc1cccc(S(=O)(=O)N2CCCC2)c1	Nrf2 block 5.8µM | FLuc enzyme inh inactive | A549 tox-2 inactive | ARE-Fluc inh 9.2µM
COc1cccc(C(=O)N(Cc2ccccc2)Cc2cc3cc4c(cc3[nH]c2=O)OCCO4)c1	Nrf2 block 2.6µM | FLuc enzyme inh inactive | A549 tox-2 inactive | ARE-Fluc inh inconclusive
O=[N+]([O-])c1ccc(C(c2sc3nc(-c4ccco4)nn3c2O)N2CCC3(CC2)OCCO3)cc1 (stereo not drawn)	none (no result: Nrf2 block)
Cc1coc2c1c(C)cc1oc(=O)c(CC(=O)NCc3ccc(Cl)cc3)c(C)c12	none
COC(=O)c1[nH]c2ccc(C)cc2c1NC(=O)CN1CCC(C)CC1	Nrf2 block inconclusive
Cc1cc(Cl)c(S(=O)(=O)N2CCSCC2)cc1OCC(=O)NC1CCCCC1	A549 tox-1 inconclusive, Nrf2 block 6.5µM | FLuc enzyme inh inactive | A549 tox-2 inactive | ARE-Fluc inh 4.6µM
Oc1ccc(-c2cnc3ccccc3n2)cc1	Nrf2 block inconclusive
CCN(CC)S(=O)(=O)c1ccc2c(c1)nc(CN(C)C(=O)Nc1ccc(C)c(Cl)c1)n2C	none (no result: Nrf2 block)
COc1ccc(CC(=O)Nc2nnc(C(C)(C)C)s2)cc1OC	Nrf2 block 9.2µM | FLuc enzyme inh inactive | A549 tox-2 inactive | ARE-Fluc inh inactive
Cc1ccc(-c2nnc(Nc3ccccc3)c3ccccc23)cc1S(=O)(=O)NCC1CCCO1 (stereo not drawn)	Nrf2 block inconclusive
CC(=O)N1CCN(c2ccc(NCc3ccc(C)cc3)cc2)CC1	none
Cc1onc(-c2ccccc2)c1C(=O)NC(=S)NNC(=O)c1ccc(O)cc1O	Nrf2 block 7.3µM | FLuc enzyme inh inactive | A549 tox-2 inactive | ARE-Fluc inh 5.8µM
Cc1cc(/C=C(\C#N)C(=O)Nc2ccccc2)c(C)n1-c1ccc(F)cc1	none
COc1ccc(-c2cc(C(F)(F)F)nc(SCC(=O)NCCc3ccc(OC)c(OC)c3)n2)cc1	none
COc1ccc(-c2csc(NC(=O)Cc3ccccc3)n2)cc1OC	Nrf2 block 2.6µM | FLuc enzyme inh inactive | A549 tox-2 inactive
Cc1sc(NC(=O)Cc2ccc3c(c2)OCO3)nc1-c1ccc2c(c1)CCN2C(=O)c1ccccc1F	Nrf2 block inconclusive
Cc1n(Cc2ccccc2)c2cc([N+](=O)[O-])ccc2[n+]1Cc1ccccc1	none
Cc1cccc(C)c1NC(=O)COC(=O)C1Cc2ccccc2CN1C(=O)c1ccccc1 (stereo not drawn)	none
O=C(OCC#CCSc1nnc(-c2cccc3ccccc23)o1)c1cc(F)c(F)c(F)c1	none (no result: Nrf2 activator)
CCOCCCNC(=O)c1cc(Sc2cccc(Cl)c2)nc2ccccc12	none (no result: Nrf2 block)
CC(=O)Nc1cccc(NC(=O)CSc2cn(CC(=O)N(C(C)C)C(C)C)c3ccccc23)c1	none
